Screening results as filed in PubChem.
MITF TRPM1 inh: reduces MITF-dependent TRPM1 promoter luciferase signal | SK-MEL-5 TRPM1 promoter luciferase, 24 h | inhibition, % at 12.5 µM | hit rate 0.83% among 330,000;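 active means mean inhibition across replicates of 60% or more, whatever share of single replicates reaches that level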
TROY NFkB inh: inhibitors of TROY-dependent NF-kB signaling; Q293 LMP1-TROYcd NF-kB luciferase reporter, 4 h; inhibition, % at 10 µM; hit rate 0.98% among 360,000;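 active means compounds whose plate-normalised and pattern-corrected inhibition of the luciferase reporter signal at the single screening dose is 50% or more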
Shn3 inh set2: Schnurri-3 reporter inhibition in Clone20 osteoblasts; hit rate 0.52% among 360,000; Clone20 osteoblast Shn3 3'UTR firefly luciferase, 24 h; inhibition, % at 12.5 µM;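 active means mean inhibition of at least 75% with every replicate also reaching 75%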
Peg3 prom inh: Peg3 promoter activity inhibition; HeLa PEG-Prom luciferase reporter, luminescence, overnight; inhibition, % at 20 µM; hit rate 1.7% among 360,000; AID 588405;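 active means inhibition of at least 50% at 20 µM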
TWEAK Fn14 block: blocks TWEAK-Fn14 interaction in a reporter cell assay; TWEAK-stimulated Fn14 reporter cells, luciferase luminescence, 8 h; inhibition, % at 10 µM; hit rate 2% among 360,000; in the data active means inhibition above about 50%
LMP1 NFkB inh: inhibitors of Epstein-Barr LMP1-induced NF-kappaB reporter; LMP1-induced NF-kappaB luciferase reporter cells, luminescence; inhibition, % at 12.5 µM; hit rate 0.69% among 350,000; AID 504558; in the data active means inhibition above about 41%
A number is an active result. Only some compounds are listed: those with a hit (about 4.1% of all), similar ones and a draw of the others.

CS(=O)(=O)N1CCCC(C(=O)NCCc2ccccc2)C1 (centres undefined) was read as MITF TRPM1 inh inactive, TROY NFkB inh inactive, Shn3 inh set2 inactive, Peg3 prom inh inactive, TWEAK Fn14 block 69 and LMP1 NFkB inh inactive.
Screening NS(=O)(=O)c1ccc(CCN2C(=O)CCC2=O)cc1 returned MITF TRPM1 inh inactive, TROY NFkB inh inactive, Shn3 inh set2 inactive, Peg3 prom inh inactive, TWEAK Fn14 block inactive and LMP1 NFkB inh inactive.
Screening C#CCCc1ccccc1/C=[N+](/C)[O-] returned MITF TRPM1 inh 65, TROY NFkB inh inactive, Shn3 inh set2 inactive, Peg3 prom inh inactive, TWEAK Fn14 block 51 and LMP1 NFkB inh inactive.
`CC(=O)NNc1ncnc2c1cnn2-c1ccc(C)c(Cl)c1` gave MITF TRPM1 inh inactive, TROY NFkB inh 61, Shn3 inh set2 inactive, Peg3 prom inh inactive, TWEAK Fn14 block 73 and LMP1 NFkB inh inactive.
Screening CCOC(=O)c1ccc(N2C(=O)CC(Sc3nc(C)cc(C)n3)C2=O)cc1 (centres undefined) returned MITF TRPM1 inh inactive, TROY NFkB inh inactive, Shn3 inh set2 inactive, Peg3 prom inh inactive, TWEAK Fn14 block inactive and LMP1 NFkB inh inactive.
`OC(c1ccc(F)c(F)c1)c1nc(-c2ccoc2)cs1` (centres undefined) gave TROY NFkB inh inactive, Shn3 inh set2 inactive, Peg3 prom inh inactive and TWEAK Fn14 block inactive.
CCN(C(=O)COC(=O)CSc1ccc(C)cc1C)c1c(N)n(Cc2ccccc2)c(=O)[nH]c1=O was read as MITF TRPM1 inh inactive, TROY NFkB inh inactive, Shn3 inh set2 inactive, Peg3 prom inh inactive, TWEAK Fn14 block inactive and LMP1 NFkB inh inactive.
For COc1cccc(C(=O)Oc2ccccc2/C=C\C(=O)c2cc3ccccc3o2)c1 the results were MITF TRPM1 inh inactive, TROY NFkB inh inactive, Shn3 inh set2 inactive, Peg3 prom inh 105, TWEAK Fn14 block inactive and LMP1 NFkB inh inactive.
O=C1c2cc([N+](=O)[O-])ccc2-c2cc(Br)c(N=C(NO)C(F)(F)F)cc21 was read as MITF TRPM1 inh inactive, TROY NFkB inh 79.0, Shn3 inh set2 inactive, Peg3 prom inh 97.2, TWEAK Fn14 block inactive and LMP1 NFkB inh inactive.
For O=C(Nc1cccc(C(=O)NC2CCCCC2)c1)c1ccccc1 the results were MITF TRPM1 inh inactive, TROY NFkB inh inactive, Shn3 inh set2 inactive, Peg3 prom inh inactive, TWEAK Fn14 block inactive and LMP1 NFkB inh inactive.
Cc1ccc(C(=O)O/N=C(\N)c2ccccc2)c(Cl)c1 was read as MITF TRPM1 inh inactive, TROY NFkB inh 82, Shn3 inh set2 inactive, Peg3 prom inh inactive, TWEAK Fn14 block 96 and LMP1 NFkB inh inactive.
Cc1ccc(Cl)cc1N1CCN(C(=O)C2CCC(=O)N(C3CCCCCC3)C2)CC1 (centres undefined) was read as MITF TRPM1 inh inactive, TROY NFkB inh inactive, Shn3 inh set2 86.5, Peg3 prom inh inactive, TWEAK Fn14 block inactive and LMP1 NFkB inh inactive.
O=C(COC(=O)c1ccc(S(=O)(=O)N2CCCC2)cc1)NCc1cccs1 was read as MITF TRPM1 inh inactive, TROY NFkB inh inactive, Shn3 inh set2 inactive, Peg3 prom inh inactive, TWEAK Fn14 block inactive and LMP1 NFkB inh inactive.
Screening CC(=O)Nc1cc(Cl)c(N=Cc2ccc(O)cc2O)cc1Cl returned MITF TRPM1 inh inactive, TROY NFkB inh inactive, Shn3 inh set2 inactive, Peg3 prom inh inactive, TWEAK Fn14 block 77 and LMP1 NFkB inh inactive.
Screening O=C(CC1C(=O)NCCN1Cc1cccc(F)c1)NCCCCCN1CCOCC1 (centres undefined) returned MITF TRPM1 inh inactive, TROY NFkB inh inactive, Shn3 inh set2 inactive, Peg3 prom inh inactive, TWEAK Fn14 block inactive and LMP1 NFkB inh inactive.
`COc1ccccc1CN1CCNC(=O)C1CC(=O)NCC1CCOCC1` (centres undefined) gave MITF TRPM1 inh inactive, TROY NFkB inh inactive, Shn3 inh set2 inactive, Peg3 prom inh inactive, TWEAK Fn14 block inactive and LMP1 NFkB inh inactive.
`CC(=O)c1cccc(N=c2scc(-c3ccc(S(=O)(=O)N4CCOCC4)cc3)n2CCO)c1` gave MITF TRPM1 inh inactive, TROY NFkB inh inactive, Shn3 inh set2 inactive, Peg3 prom inh inactive, TWEAK Fn14 block 54 and LMP1 NFkB inh inactive.
Screening CN1CCN(CC(=O)c2cc(C(C)(C)C)c(O)c(C(C)(C)C)c2)CC1 returned MITF TRPM1 inh inactive, TROY NFkB inh inactive, Shn3 inh set2 inactive, Peg3 prom inh inactive, TWEAK Fn14 block inactive and LMP1 NFkB inh 86.
`CC(C)Oc1cccc(NC(=O)C2(C)CCN2C(=O)C(C)C)c1` (centres undefined) gave TROY NFkB inh inactive, Shn3 inh set2 inactive, Peg3 prom inh inactive and TWEAK Fn14 block inactive.
For CCc1ccc(NC(=O)c2ccc3c(c2)CCN3S(C)(=O)=O)cc1 the results were TROY NFkB inh inactive, Shn3 inh set2 inactive, Peg3 prom inh inactive, TWEAK Fn14 block inactive and LMP1 NFkB inh inactive.
For CC(C)Oc1ccc(F)cc1-c1cc(C(=O)NCc2cc(C(F)(F)F)cc(C(F)(F)F)c2)[nH]n1 the results were TROY NFkB inh inactive, Shn3 inh set2 inactive, Peg3 prom inh inactive and TWEAK Fn14 block 51.
`Cc1ccc2nc(NC(=O)c3cccs3)sc2c1` gave MITF TRPM1 inh inactive, TROY NFkB inh inactive, Shn3 inh set2 inactive, Peg3 prom inh inactive, TWEAK Fn14 block 78 and LMP1 NFkB inh inactive.
CC(C)Cn1c([N+](=O)[O-])nc2c1c(=O)[nH]c(=O)n2C was read as MITF TRPM1 inh inactive, TROY NFkB inh inactive, Peg3 prom inh inactive, TWEAK Fn14 block inactive and LMP1 NFkB inh inactive.
`Cc1nc(N2CCN(C(=O)COc3ccccc3)CC2)c2c(C)c(C)sc2n1` gave MITF TRPM1 inh inactive, TROY NFkB inh inactive, Shn3 inh set2 inactive, Peg3 prom inh inactive, TWEAK Fn14 block 50.2 and LMP1 NFkB inh inactive.
For Cc1ccc(C(O)(C(=O)NNc2ccccn2)c2ccc(C)cc2)cc1 the results were MITF TRPM1 inh inactive, TROY NFkB inh inactive, Shn3 inh set2 inactive, Peg3 prom inh inactive, TWEAK Fn14 block inactive and LMP1 NFkB inh inactive.
`O=C1S/C(=C\c2ccc(N3CCOCC3)o2)C(=O)N1Cc1c(F)cccc1Cl` gave MITF TRPM1 inh inactive, TROY NFkB inh inactive, Shn3 inh set2 96.3, Peg3 prom inh inactive, TWEAK Fn14 block inactive and LMP1 NFkB inh inactive.
`CCCCCOc1ccc(CSC(=N)N)cc1[N+](=O)[O-]` gave MITF TRPM1 inh inactive, TROY NFkB inh inactive, Shn3 inh set2 inactive, Peg3 prom inh 107, TWEAK Fn14 block inactive and LMP1 NFkB inh inactive.
